The results in this text go back to PubChem BioAssay AID1463 (National Center for Advancing Translational Sciences (NCATS), 2008).

Structures are written as SMILES. The whole screen tested about 280,000 compounds, of which about 2,600 (0.93%) were called active. Another 8% or so got no clear call; they are omitted. The entries come from a sample that favours actives as a whole. A number with no mark means an inactive call. Calls follow the shape of the dose curve; as a rule, active = well fitted curve in the direction sought with a large enough effect; inconclusive = small, poorly fitted or top-dose-only effect; inactive = flat fitted curve, though single readings scatter.
% is scaled to controls: 0 for no effect and ±100 for the full control effect; potency is read from the fitted curve at half-maximal effect; tags tell the direction and shape of the fitted curve or compound fluorescence and quenching.

The nature of the test: Counterscreen qHTS for Inhibitors of Tau Fibril Formation, Fluorescence Polarization. Also: nearly all actives have a fitted effect of over 55% in size. The note with it: tau K18 P301L (four-repeat tau fragment) Alexa594 fluorescence, heparin fibrillization; series mostly up to 57.7 µM; activity change, negative = decrease: at the top concentration. The source says:
NIH Molecular Libraries Probe Production Network [MLPCN]
NIH Chemical Genomics Center [NCGC]
Assay Provider: Carlo Ballatore, University of Pennsylvania
The microtubule-associated protein tau is an abundant protein in the axons of neurons that stabilizes microtubules. With its ability to modulate microtubule dynamics, tau contributes directly or indirectly, to key structural and regulatory cellular functions. Particularly important is the influence tau exerts on axonal transport, which allows signaling molecules, trophic factors and other essential cellular constituents to travel along the axons. Under pathological conditions, tau becomes sequestered into insoluble aggregates called neurofibrillary tangles. This phenomenon is believed to have pathological consequences by promoting axonal transport deficits that ultimately lead to synaptic dysfunction and neuronal loss. To identify inhibitors of tau aggregation, a heparin-induced tau fibril formation assay was used that employed a recombinantly expressed fragment of tau, K18 (Q242-E372), bearing a P301L mutation (Gustke et al. 1994; Hong et al. 1998). […] Total fluorescence (555 nm excitation and 632 nm emission) was measured to identify fluorescent or absorbent compounds at this wavelength. Such compounds may be artifacts that interfere with the Alexa 594 Tau fluorescence polarization assay.
Gustke, N., B. Trinczek, et al. (1994). "Domains of tau protein and interactions with microtubules." Biochemistry 33(32): 9511-22.
Hong, M., V. Zhukareva, et al. (1998).
Li, W. and V. M. Lee (2006). "Characterization of two VQIXXK motifs for tau fibrillization in vitro." Biochemistry 45(51): 15692-701.
von Bergen, M., S. Barghorn, et al. (2001). "Mutations of tau protein in frontotemporal dementia promote aggregation of paired helical filaments by enhancing local beta-structure." J Biol Chem 276(51): 48165-74.
NCGC Assay Protocol Summary:
For screening, 2 uL/well human K18 P301L (15 uM unlabeled and 0.24 uM Alexa 594-labeled tau final concentrations) in reagent buffer (100 mM sodium acetate pH 7) was dispensed into black solid 1536-well plates (Grenier) using a solenoid-based dispenser. Following transfer of 23 nL compound or DMSO vehicle by a pin tool, 2 uL/well heparin (20 uM final concentration) in reagent buffer was added and the plate centrifuged 15 s at 1000 RPM. Plates were incubated 6 hr at 37 C and then 1 uL/well ThT (30 uM final concentration) was added. After a 1 hr ambient incubation, the plates were read by an Envision (Perkin Elmer) to monitor Alexa 594 FP (555 nm excitation and 632 nm emission).
Keywords: NIH Roadmap, MLPCN, MLI, MLSMR, NCGC, qHTS, tau, tauopathies, Alzheimer's disease, fibril, neurodegeneration, aggregation
On the technique in general: Counterscreens check selectivity or assay interference.
Take `CCOc1ccccc1N(C)C(=O)c1cc2c(s1)-c1ccccc1OC2`: the “activity change, negative = decrease” value was -13.1%.
Still for that read-out and setting: next, `O=C(N/N=C/c1ccc(OCc2ccccc2)cc1)c1ccc(O)cc1`: -29%.
Same read-out and setting: next, `O=C(NC1CC1)c1ccc2c(c1)NC(=O)c1ccccc1S2`: -16.6%; `O=C(Nc1nncs1)c1ccccc1NS(=O)(=O)c1cccs1`: -4.18%.
The same measure, in the same setting: next, `COc1ccc(OC)c(NC(=O)C2CCCN(S(=O)(=O)c3ccc4c(c3)CCCC(=O)N4)C2)c1` (centres undefined): -14.8%.
For the molecule `C/C(=N\Nc1cccc(C(=O)O)c1)c1ccc2c(c1)Nc1ccccc1S2`, the Potency is 11.2 µM [quencher] (active).
As to `COc1ccc(CNC(=O)CCCn2nc(C)c([N+](=O)[O-])c2C)cc1`, the “activity change, negative = decrease” value is -4.84%.
The same measure, in the same setting: next, `CCOc1cc(C2C(C(=O)Nc3ccc(OC)cc3)=C(C)Nc3nc(SC)nn32)ccc1O` (centres undefined): -21.9%.
In the case of `COC(=O)CCc1sc(Nc2ccc(Br)cc2)nc1-c1ccc(OC)cc1`, the Potency was 8.91 µM [quencher] (active).
With `CCOC(=O)C1=C(C)N=C2c3ccccc3C(=O)C2C1c1ccc(Br)cc1` (centres undefined), the Potency was 11.2 µM [quencher] (active).
For the molecule `CCN1CCN(c2nc(Nc3cc(OC)ccc3OC)nc(Nc3cc(OC)ccc3OC)n2)CC1`, the Potency is 28.2 µM [quencher] (active).
`CCCCCCC(=O)Nc1nc(C)c(-c2csc(Nc3cccc(OC)c3)n2)s1`: the Potency is 8.91 µM [quencher] (active).
As for `COc1ccc2c(C)c(CCC(=O)NCc3ccc(OC)c(OC)c3)c(=O)oc2c1`, the “activity change, negative = decrease” value is -23.7%.
The same measure, in the same setting: next, `O=C1c2ccccc2C(=O)N1CCc1nn[nH]n1`: 4.43%; `CCOC(=O)C1=C(C)NC(=O)NC1c1ccccc1` (centres undefined): -8.84%; `COc1ccc(CCNS(=O)(=O)c2cc(-c3cc(C)no3)ccc2C)cc1OC`: -9.75%.
On the same count and under the same terms, next, `COc1ccc(OC)c(CCNC(=O)CCCn2c(=O)c3cccn3c3cccnc32)c1`: -11.3%.
Take `COc1ccc(Nc2ncnc3ccc(OC)cc23)cc1`: the “activity change, negative = decrease” value is -27.8%.
As to `COc1ccc(/C=C/c2nc(C#N)c(NCc3ccc(F)cc3)o2)cc1OC`, the “activity change, negative = decrease” value is -24.2%.
Turning to `COc1cccc(CC(=O)Nc2ccc(-c3csc(C)n3)cc2)c1`, the “activity change, negative = decrease” value was -18.4%.
`CCOc1ccc(NC(=O)c2c(NC(=O)Cc3ccccc3)sc3c2CCCCC3)cc1`: the “activity change, negative = decrease” value was -17.4%.
For `CC(C)(C)c1ccc(C(=O)NCCC(=O)NCc2ccco2)cc1`, the Potency was 14.1 µM [quencher] (active).
In the case of `Clc1ccc(Nc2nc(-c3cccs3)cs2)nc1`, the Potency was 14.1 µM [quencher] (active).
In the case of `COc1ccc(C2CC(=O)Nc3cc(C)c(C)cc32)c(OC)c1OC` (centres undefined), the “activity change, negative = decrease” value was -17.8%.
Still for that read-out and setting: next, `Cc1ccccc1Nc1nn2c(=O)c3ccc(C(=O)NCCc4ccc(Cl)cc4)cc3nc2s1`: -23.6%.
Same read-out and setting: next, `COc1ccc(CCNC(=O)c2ccc(CSCc3ccc(C)cc3)o2)cc1OC`: -12.2%; `Cc1cc2c(cc1C)C(c1cccc(OC(C)C)c1)CC(=O)N2` (centres undefined): -7.01%.
Same read-out and setting: next, `COC(=O)c1ccc(NC(=O)c2cnn(-c3ccc(Cl)cc3)c2C2CCN(C(=O)OC(C)(C)C)CC2)cc1`: -24.3%.
For the molecule `CCOC(=O)c1c(NC(=S)Nc2ccccc2C)sc2c1CCC2`, the “activity change, negative = decrease” value is -15.1%.
Regarding `Cc1ccc(NC(=O)NC(C)c2c(-n3cccc3)sc(C)c2C)c(C)c1` (centres undefined), the “activity change, negative = decrease” value is -9.91%.
On to `Cc1ccc(NC(=O)CSc2nc3ccccc3c3nc(CCn4cncc4C)nn23)cc1F`, for which the “activity change, negative = decrease” value is 4.76%.
The same measure, in the same setting: next, `Cc1cccc(C(=O)Nc2ccc(-c3nc4ncccc4o3)cc2C)c1`: -4.09%; `CCOc1cc(CNC(=O)c2sc3ncnc(N(C)C4CCCCC4)c3c2C)ccc1OC`: -2.89%.
`Cn1c(=O)c2c(ncn2CC(=O)Nc2cccc(C(F)(F)F)c2)n(C)c1=O`: the “activity change, negative = decrease” value is -20%.
On the same count and under the same terms, next, `CCN(CC)C(=O)CSc1nc2cc3c(cc2c(=O)n1CCCC(=O)NCc1ccc2c(c1)OCO2)OCO3`: 0.813%.
As for `COc1ccc(/C=N/NC(=O)c2cccc(C(F)(F)F)c2)cc1`, the “activity change, negative = decrease” value was -18.3%.
For `Cc1nc2ccn(Cc3cccs3)c(=O)c2cc1C(=O)NCc1ccc(Cl)cc1`, the “activity change, negative = decrease” value was -12.3%.
Still for that read-out and setting: next, `Cc1cc(C)cc(NC(=S)NCc2ccc(F)cc2)c1`: -2.29%; `CCOc1ccc(N(Cc2ccccc2)C(=O)c2nc(S(C)(=O)=O)ncc2Cl)cc1`: -10.3%; `Cc1ccc(NC(=O)Nc2cccc(C(F)(F)F)c2)nc1`: -3.63%.
The same measure, in the same setting: next, `O=C(COc1ccccc1)NCc1ccc2c(c1)CCN2C(=O)c1ccc(F)cc1`: -9.29%; `CCCCn1c(CNC(=O)C23CC4CC(CC(C4)C2)C3)nnc1SCC(=O)Nc1ccc(C)cc1`: -19.1%.
As to `Cc1c(NC(=O)C(C)(C)C)cccc1-c1nc2ccccc2s1`, the “activity change, negative = decrease” value was -15.3%.
On the same count and under the same terms, next, `CCn1c(CN2CCC(C)CC2)nc2cc(NC(=O)c3ccccc3[N+](=O)[O-])ccc21`: -0.8%; `CC1CCC(N2CC(=O)N(CCC3=CCCCC3)C(c3ccc(F)cc3)C2=O)CC1` (centres undefined): 0.383%.
The same measure, in the same setting: next, `C[n+]1ccc(/C=C/c2c[nH]c3ccccc23)cc1`: -26.9%.
As to `COCCNC(=O)Nc1ccc2nc(-c3ccco3)c(-c3ccco3)nc2c1`, the Potency was 8.91 µM [quencher] (active).
With `O=C(NCc1ccccc1)c1cccc(NC(=O)N2CCSc3ncccc32)c1`, the “activity change, negative = decrease” value was -0.267%.
Regarding `Cn1c(=O)c2c(nc(NCCc3ccccc3)n2Cc2ccccc2Br)n(C)c1=O`, the “activity change, negative = decrease” value is 0.274%.
